Experimental findings from PubChem BioAssay (Tox21) are described below.

The source made the active and inactive calls. Entries that show only a call come without a potency. The call rests on the fitted dose curve; in most records, active means well fitted activation curve with a large enough effect in the repeat runs; inconclusive means weak or mixed curves; inactive means flat fitted curve, though single readings scatter.

For the experiment, the target named is KiSS-1 receptor (Homo sapiens) (UniProt Q969F8). In words: Human kisspeptin (KISS1R) small molecule agonists, calcium flux assay in KISS1R-HEK293 cells (AID 1920064). The following applies: KISS1R-HEK293, calcium flux fluorescence, agonist; series mostly up to 76.8 µM. From the text: National Center for Advancing Translational Sciences [NCATS]
KiSS-1 receptor (Homo sapiens), sequence (Q969F8 whole entry, looked up): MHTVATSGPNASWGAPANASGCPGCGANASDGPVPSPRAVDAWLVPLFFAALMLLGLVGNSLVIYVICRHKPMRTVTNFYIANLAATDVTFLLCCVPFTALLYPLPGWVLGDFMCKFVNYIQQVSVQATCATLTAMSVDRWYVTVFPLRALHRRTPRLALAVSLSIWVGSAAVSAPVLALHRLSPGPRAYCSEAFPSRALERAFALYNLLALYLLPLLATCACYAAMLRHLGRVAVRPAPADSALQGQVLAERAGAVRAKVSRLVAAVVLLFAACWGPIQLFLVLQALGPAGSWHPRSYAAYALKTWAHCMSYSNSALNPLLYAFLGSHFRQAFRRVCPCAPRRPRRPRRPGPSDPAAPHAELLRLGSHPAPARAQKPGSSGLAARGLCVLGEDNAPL
Division of Preclinical Innovation [DPI]
U.S. Environmental Protection Agency [EPA]
National Institutes of Environmental Health Sciences [NIEHS]
National Toxicology Program [NTP]
U.S. Food and Drug Administration [FDA]
Kisspeptin and its receptor KISS1R play key roles in mammalian reproduction due to their involvement in the onset of puberty and control of the hypothalamic-pituitary-gonadal axis such as regulates GnRH release from the hypothalamus. The kisspeptin/KISS1R system also plays a direct role in peripheral organs (including the ovary, testis, uterus, and placenta) and is implicated in reproductive diseases such as miscarriage and polycystic ovary syndrome (PCOS). Abnormal KISS1R activity is associated with abnormal puberty, infertility, endometriosis, and hormone-dependent tumors. The KISS1 receptor (KISS1R, also called GPR54), a G-protein-coupled receptor (GPCR), acts (through phospholipase C) to increase intracellular inositol trisphosphate and then release intracellular calcium stores. Cell-based KISS1R-HEK293 assay is using HEK293 cells that have been genetically engineered to express the human KISS1R, which activity can be measured by calcium signaling. A compound/drug can activate (agonist) KISS1R that can be monitored by levels of intracellular calcium.
KISS1R-HEK293 cells developed by Codex Corp contain human KISS1R gene, which was stably integrated into HEK 293 cells. The compound activation can be detected by fluorescence intensity via calcium flux assay. This cell line has been used to screen the Tox21 10K compound library to identify agonists of KISS1R.
KISS1R-Hek293 cells were dispensed at 1500 cells/4uL/well in 1536-well black wall/clear bottom plates using a multidrop dispenser. After the assay plates were incubated at a 37 C/5% CO2 incubator for 18 hours, 4 microL of Calcium Dye Solution was added to each well. The plates were incubated at 37 C for 1 hour. And then 23 nL of compounds dissolved in DMSO, positive controls, or DMSO only was transferred to the assay plate by a pin tool station. The fluorescence intensity in the plates was measured using FDSS 7000EX kinetic plate reader with a filter set of Ex/Em=480/540 for 3 min at 1 sec intervals. Each test compound was measured at 15 concentrations and in triplicates.
For orientation: Calcium assays in cells follow changes in intracellular calcium, usually with a dye or a luminescent sensor.
Turning to `CC(=O)[C@H]1[C@H](C#N)C[C@H]2[C@@H]3CC=C4C[C@@H](O)CC[C@]4(C)[C@H]3CC[C@@]21C`, the Potency result was “inactive”.

`C=CC(=O)[O-].C=CC(=O)[O-].[Zn+2]`: the Potency entry was “inactive”.

As to `C=C[Si](OC)(OC)OC`, the Potency entry is “inactive”.

As for `OCCC1CCCCN1` (stereo not given), the Potency entry was “inactive”.

As for `CC(=O)c1ccc(OCC(=O)N2CCCCC2)cc1`, the Potency entry is “inactive”.

Turning to `NCCCN(CCO)CCO`, the Potency result was “inactive”.

With `N#CCCNCCC#N`, the Potency result was “inactive”.

`CCCOCC(C)OCC(C)O` (stereo not given): the Potency entry was “inactive”.

As to `CCCCCC=CCC=CCCCCCCCC(=O)OCC`, the Potency result was “inactive”.

As for `CCOc1ccc(N=Nc2ccc(/C=C/c3ccc(N=Nc4ccc(OCC)cc4)cc3S(=O)(=O)O)c(S(=O)(=O)O)c2)cc1`, the Potency entry is “inactive”.

Regarding `CSc1ccc(O)cc1C`, the Potency result is “inactive”.

Turning to `CC(=O)c1ccccc1[N+](=O)[O-]`, the Potency entry is “inactive”.

As for `Cc1cccc(OCC(O)CNC(C)(C)C)c1C` (stereo not given), the Potency result is “inactive”.

Regarding `N#CCCOCCC#N`, the Potency entry was “inactive”.

Take `CCC1=C[C@@H]2CN(C1)Cc1c([nH]c3ccccc13)[C@@](C(=O)OC)(c1cc3c(cc1OC)N(C)[C@H]1[C@@](O)(C(=O)OC)[C@H](OC(C)=O)[C@]4(CC)C=CCN5CC[C@]31[C@@H]54)C2`: the Potency result was “inactive”.

For the compound `CO[C@@H]1[C@@H](OC)[C@H](C)[C@@](O)(CC(=O)O)O[C@H]1[C@H](C)[C@H]1O[C@@]2(CC[C@@](C)([C@H]3CC[C@@](C)([C@@H]4O[C@@H]([C@H]5O[C@](C)(O)[C@H](C)C[C@@H]5C)C[C@@H]4OC4C[C@H](OC)[C@@H](OC)[C@H](C)O4)O3)O2)C[C@H](O)[C@H]1C` (stereo not given in full), the Potency entry was “inactive”.

For the compound `CCc1oc2ccccc2c1C(=O)c1cc(Br)c(O)c(Br)c1`, the Potency result was “inactive”.

`Clc1sc(Cl)c(Cl)c1Cl`: the Potency entry is “inactive”.

In the case of `O=C1Nc2ccc(Cl)cc2[C@@](C#CC2CC2)(C(F)(F)F)O1`, the Potency result is “inactive”.

Consider `C/C(=C\c1ccc(C(=O)O)cc1)c1ccc2c(c1)C(C)(C)CCC2(C)C`, for which the Potency entry is “inactive”.

As for `Cc1ccc(NC=O)c(C)c1`, the Potency result is “inactive”.

In the case of `CC(C)NCC(O)COc1ccc(CC(N)=O)cc1` (stereo not given), the Potency result is “inactive”.

Turning to `O=C(c1ccccc1)c1ccc(O)cc1`, the Potency entry was “inactive”.

On to `CCCCCCCCCCCCSC#N`, for which the Potency result is “inactive”.

With `CC(C)(C)C1CCCCC1=O` (stereo not given), the Potency result is “inactive”.

As for `COc1cccc(N)c1`, the Potency entry is “inactive”.

As for `CCOc1cccc(-n2cc(C(=O)N3CCN(c4cc(C(=O)O)c5ccccc5c4)CC3)nc2-c2ccc(C)cc2)c1`, the Potency entry is “inactive”.

As to `NCCCC(O)(P(=O)(O)O)P(=O)(O)O`, the Potency result is “inactive”.

Take `Cc1cc(O)c2c(O)c3c(O)cccc3cc2c1`: the Potency result was “inactive”.

With `CCCCN(CCCC)CCC(O)c1cc2c(Cl)cc(Cl)cc2c2cc(C(F)(F)F)ccc12` (stereo not given), the Potency entry was “inactive”.

Consider `Cc1ccc(Cl)cc1N`, for which the Potency result is “inactive”.

With `N[C@@H](Cc1ccc(O)cc1)C(=O)O`, the activation was 0.301% [at 6.97 µM] (inactive).

`CCCCOCCOCCOCc1cc2c(cc1CCC)OCO2`: the Potency entry was “inactive”.

As for `COc1cccc(N(C)C(=S)Oc2ccc3c(c2)CCCC3)n1`, the Potency entry is “inactive”.

Take `C1C2OC2C2C1C1CC2C2OC12` (stereo not given): the Potency entry is “inactive”.

Consider `CCN(CC)CC(=O)Nc1c(C)cccc1C`, for which the Potency result was “inactive”.

On to `C[C@]12C(=O)OC(=O)[C@H]1[C@H]1C=C[C@@H]2C1`, for which the Potency entry is “inactive”.

As for `O=c1c2ccccc2oc2ccccc12`, the Potency result is “inactive”.

As to `C=C[Si](OC(C)=O)(OC(C)=O)OC(C)=O`, the Potency result is “inactive”.

Turning to `C[C@@H]1C[C@H]2[C@@H]3CCC4=CC(=O)C=C[C@]4(C)[C@@]3(Cl)[C@@H](O)C[C@]2(C)[C@@]1(OC(=O)c1ccco1)C(=O)CCl`, the Potency result is “inactive”.
